# In PubChem BioAssay (Tox21):
# Inconclusive results are not listed. Entries that show only a call come without a potency. Calls of active or inactive are those of the source. The call rests on the fitted dose curve; in most records, active means well fitted cell-killing curve with a large enough effect in the repeat runs; inconclusive means weak or mixed curves, or effect the other way; inactive means flat fitted curve, though single readings scatter.
# Assay: qHTS assay to identify small molecule agonists of the androgen receptor (AR) signaling pathway in the presence of an antagonist - cell viability counter screen (AID 1259379);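 further: MDA-kb2 human breast cancer cells carrying an MMTV luciferase reporter; nearly all actives have a fitted effect of over 25% in size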
# Details: MDA-kb2 viability, CellTiter-Fluor, 16 h; series mostly up to 92.4 µM
# Summary of the method: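 Viability counter screen: CellTiter-Fluor fluorescence, measured in the same wells as the luciferase read-out. MDA-kb2 cells, 3,000/well, with nilutamide at 3.0uM final and compounds at 15 concentrations, 16 hr at 37C, 0% CO2.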
row,Structure (SMILES),Potency
1,O=[N+]([O-])c1ccccc1CCO,inactive
2,c1ccc(CN(Cc2ccccc2)Cc2ccccc2)cc1,inactive
3,CC(CCl)OC(C)CCl (stereo not given),inactive
4,CCC(=O)O[C@]1(C(=O)COC)[C@@H](C)C[C@H]2[C@@H]3CCC4=CC(=O)C=C[C@]4(C)C3(F)[C@@H](O)C[C@@]21C (stereo not given in full),inactive
5,Clc1ccccc1-c1nc(-c2ccncc2)no1,inactive
6,C=CC(C)(O)CC/C=C(/C)CCC=C(C)C (stereo not given),inactive
7,C[Si](C)(C)O[Si](C)(C)O[Si](C)(C)C,inactive
8,CC(=O)S[C@H](C(=O)N[C@H]1Cc2ccccc2[C@H]2CCC[C@@H](C(=O)O)N2C1=O)C(C)C,inactive
9,CC/C=C/CCO,inactive
10,COC(=O)C(C)(C)C,inactive
11,Cc1cc(C)n(CO)n1,inactive
12,O=C(O)c1ccccc1-n1cc(C(=O)O)c(=O)c2cc(Nc3c(F)cc(F)cc3Cl)c(Cl)cc21,inactive
13,CC(=O)OCC(=O)[C@@]1(O)CC[C@H]2[C@@H]3CCC4=CC(=O)C=C[C@]4(C)[C@@]3(F)[C@@H](O)C[C@@]21C,inactive
14,CCC(C)CCCC(C)(C)O (stereo not given),inactive
15,COc1ccc(/C=C/S(=O)(=O)NC(=O)c2ccc(C)cc2Cl)cc1,inactive
16,Cc1cccc(C)c1NC(=O)CN1CCCC1,inactive
17,Cc1c(Nc2ncccc2C(=O)O)cccc1C(F)(F)F,inactive
18,O=C(O)c1cc(C(=O)O)cc([N+](=O)[O-])c1,inactive
19,CCCCC(CC)COCCC#N (stereo not given),inactive
20,O=C1c2ccccc2C(=O)C1c1ccc2ccccc2n1,inactive
21,CCc1cnc(C(=O)O)c(C(=O)O)c1,inactive
22,O=[N+]([O-])c1ccc(Cl)cc1Cl,inactive
23,CCCCCC1CCC(=O)O1 (stereo not given),inactive
24,O=Cc1ccc([N+](=O)[O-])cc1,inactive
25,Nc1ccccc1Nc1ccccc1,inactive
26,FC1(F)C(F)(F)C(F)(F)C2(F)C(F)(C1(F)F)C(F)(F)C(F)(F)C1(F)C(F)(F)C(F)(F)C(F)(F)C(F)(F)C12F (stereo not given),inactive
27,C=C[Si]1(C)O[Si](C)(C=C)O[Si](C)(C=C)O[Si](C)(C=C)O1 (stereo not given),inactive
28,OCCOc1cccc(OCCO)c1,inactive
29,O=C(O)COCC(=O)O,inactive
30,CC(C)CCCCCCCOC(=O)c1ccc(C(=O)OCCCCCCCC(C)C)c(C(=O)OCCCCCCCC(C)C)c1,inactive
